Source: PubChem
RECQ1 inh: inhibitors of human RECQ1 DNA helicase | P46063 | AID 2549 | actives 0.54% (n = 240,000) | RECQ1 DNA unwinding, red fluorescence kinetic read | Potency, µM (doses to about 57.3 µM), for the others: top-dose activity, negative = inhibition, most hits filed as inhibitors;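 further: plate controls were vehicle for no effect and no enzyme for full effect; nearly all actives have a fitted effect of over 30% in size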
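RECQ1T1 50 nM; forked duplex (20 bp + 30-nt ss tails) 200 nM, ATP 2 mM final; pH 8.0, 2 mM MgCl2, 2.5 ug/ml poly(dI-dC); 15 min compound preincubation; discontinuous kinetic read over 2 h at RT.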
RGS12 GoLoco inh: inhibitors of human Gai1-RGS12 GoLoco interaction (red fluorophore); AID 880; Gai1:RGS12 GoLoco peptide FP, rhodamine, 10 min; actives 0.44% (n = 230,000); P63096; Potency, µM (titrated, usually from 61.6 µM), inactives show at the highest dose activity, negative = inhibition, actives largely listed as inhibitors; active means well fitted inhibition curve with a large enough effect, not every such curve was filed as active; inactive means no such curve, though single readings can be large or run the other way; further: nearly all actives have a fitted effect of over 30% in size
APEX1 inh: blocks human APE1 abasic DNA cleavage. AID 2517. recombinant APE1, TAMRA/BHQ-2 abasic DNA cleavage fluorescence. Potency, µM (highest dose often 65.8 µM), inactives show top-dose activity change, negative = inhibition, hits mostly inhibitors. actives 0.35% (n = 350,000);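 further: plate controls were vehicle for no effect and reference inhibitor for full effect; nearly all actives have a fitted effect of over 55% in size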
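Measures dequenching upon AP-site incision of a 5'-TAMRA/3'-BHQ-2 THF-containing duplex, 50 nM; human APE1 0.75 nM after 15 min room-temperature exposure to compound; kinetic three-point read at one-minute spacing.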
L3MBTL1 block: L3MBTL1 (human) inhibition | Q9Y468 | AlphaScreen L3MBTL1–H3K9me1 peptide binding | Potency, µM (doses to about 57.1 µM), inactives show top-dose activity, negative = inhibition, actives largely listed as inhibitors | actives 0.66% (n = 230,000); further: nearly all actives have a fitted effect of over 60% in size
Target sequence (Q9Y468 whole entry, looked up): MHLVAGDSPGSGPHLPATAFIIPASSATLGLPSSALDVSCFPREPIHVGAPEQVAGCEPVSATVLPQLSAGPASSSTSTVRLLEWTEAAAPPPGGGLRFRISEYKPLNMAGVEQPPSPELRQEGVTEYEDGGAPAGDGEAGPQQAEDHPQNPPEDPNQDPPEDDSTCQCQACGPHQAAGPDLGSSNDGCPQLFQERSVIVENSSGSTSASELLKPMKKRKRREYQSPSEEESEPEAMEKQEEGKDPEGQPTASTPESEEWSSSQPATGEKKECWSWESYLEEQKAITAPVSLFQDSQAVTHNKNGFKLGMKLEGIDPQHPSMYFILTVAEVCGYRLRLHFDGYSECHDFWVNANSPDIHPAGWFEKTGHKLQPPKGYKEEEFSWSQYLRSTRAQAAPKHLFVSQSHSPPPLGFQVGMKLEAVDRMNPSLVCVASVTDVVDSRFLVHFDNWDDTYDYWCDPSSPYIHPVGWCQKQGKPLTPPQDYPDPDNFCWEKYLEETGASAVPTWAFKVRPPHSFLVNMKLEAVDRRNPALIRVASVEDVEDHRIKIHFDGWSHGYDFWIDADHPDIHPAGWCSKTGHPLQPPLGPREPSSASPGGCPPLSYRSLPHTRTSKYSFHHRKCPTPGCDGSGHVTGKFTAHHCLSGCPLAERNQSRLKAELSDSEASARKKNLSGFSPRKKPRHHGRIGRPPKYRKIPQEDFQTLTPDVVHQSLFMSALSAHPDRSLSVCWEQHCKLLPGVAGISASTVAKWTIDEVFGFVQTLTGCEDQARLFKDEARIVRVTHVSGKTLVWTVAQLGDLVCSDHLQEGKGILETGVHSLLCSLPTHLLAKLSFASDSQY
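L3MBTL1 50 nM + b-AHA-H3(1-15)K9me1 75 nM, 30 min RT; compound added, 30 min RT; streptavidin donor/Ni-chelate acceptor beads 10 ug/mL each final, 30 min RT dark; AlphaScreen read.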
KDM4E inh: JMJD2E (human) inhibition; JMJD2E catalytic domain, FDH-coupled NADH fluorescence (FDH is formaldehyde dehydrogenase); Potency, µM (highest dose often 57.1 µM), for inactives: at the top dose activity change, negative = inhibition, actives largely listed as inhibitors; actives 1.6% (n = 230,000); active means well fitted inhibition curve with a large enough effect, not every such curve was filed as active; inconclusive means small, poorly fitted or top-dose-only effect, or another doubt; inactive means no such curve, though single readings can be large or run the other way;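 further: 0% = wells with enzyme and -100% = buffer wells without enzyme; nearly all actives have a fitted effect of over 50% in size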
BLM helicase inh: blocks DNA unwinding by human BLM helicase | P54132 | recombinant BLM DNA unwinding, fluorescence dequenching | Potency, µM (top dose mostly 56.1 µM), without a hit: at the highest dose activity change, negative = inhibition, actives largely listed as inhibitors | actives 0.2% (n = 350,000) | AID 2528;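 further: plate controls were vehicle for no effect and no enzyme for full effect; nearly all actives have a fitted effect of over 35% in size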
Starred values were filed as active, the others as inactive; i = inactive; ? = inconclusive; . = no result shown; [ ] = dose if it differs, or a comment. Only a selection was taken, and hits are over-represented in it overall. Unless noted, the call rests on the fitted dose curve; in most records, active means well fitted curve in the direction sought with a large enough effect; inconclusive means small, poorly fitted or top-dose-only effect, or another doubt; inactive means no such curve, though single readings can be large; an effect the other way counts as inactive or inconclusive. Unless noted, on the % scale 0 is the no-effect control and ±100 the full control effect; potency means the concentration at half of the fitted maximal effect.

SMILES | RECQ1 inh | RGS12 GoLoco inh | APEX1 inh | L3MBTL1 block | KDM4E inh | BLM helicase inh
COc1cc(N/N=C/c2ccccc2O)ncn1 | -2% | 35% | -9% | ? | 25µM* | -15%
C[n+]1c(/C=C/c2ccc(O)cc2)ccc2ccccc21 | . | . | 27% | . | . | 0%
COc1ccc(-c2onc(C)c2C)cc1S(=O)(=O)NC1CCC(C)CC1 (stereo not drawn) | . | . | . | . | . | -10%
COc1ccccc1N1CCN(/N=C/c2cccc(OC)c2O)CC1 | -8% | 8% | 11% | ? | -3% | -4%
O=C(c1ccccc1O)N1CCOCC1 | 7% | 3% | -1% | 4% | 4% | -2%
CCN1C(=O)c2ccccc2Sc2ccc(NC(=O)Nc3cc(C)cc(C)c3)cc21 | . | . | . | . | . | -5%
COc1ccccc1CNC(=O)C(C)n1c(=O)cc(-c2ccccc2)c2c(C)nn(C)c21 (stereo not drawn) | . | . | . | . | . | 0%
C#CCCOC(=O)N1C2=NC(C(=O)OC)=C(C(=O)OC)[C@@H]3N(CC#CC)c4ccccc4[C@]23C[C@H]1C(=O)OC | -7%[11.5 µM] | 8%[14.2 µM] | -2%[12.4 µM] | . | 4%[11.4 µM] | -2%[12.4 µM]
Cc1ccc(N=Nc2[nH]c3ccccc3c2O)cc1 | 6% | 13µM* | -2% | -10% | -4% | -10%
COc1cccc(/C=N/NC(=O)CNC(=O)CCc2ccccc2)c1O | -12% | 17% | -1% | 15% | 4µM* | -11%
N#C/C(=C\c1ccc(N2CCOCC2)o1)C(=O)NCCc1ccccc1 | -4% | -8% | -11% | -11% | 40µM* | -2%
CNC(=O)c1ccc(NC(=O)CC23CC4CC(CC(C4)C2)C3)cc1 | . | . | -9% | . | . | -3%
CCN(CC)S(=O)(=O)c1ccc(NC(=O)Cn2ncc3c([nH]c4ccccc43)c2=O)cc1 | . | . | . | . | . | 3%
CC(=O)c1ccc(OCCOc2ccc([N+](=O)[O-])cc2)cc1 | . | . | -11% | 2% | . | -7%
O=[N+]([O-])c1ccc2c(c1)c(S(=O)(=O)O)cc1nonc12 | . | 0%[14.2 µM] | . | . | . | .
CCCCN(CCO)CCCC | -22% | 16µM* | -4% | -2% | . | .
CCOC(=O)c1ccc2c(c1)C1C=CCC1C(C(=O)O)N2 (stereo not drawn) | 8.9µM* | -3% | ? | 3.2µM* | ? | 28µM*
CCn1c(C)nc2cc(C(=O)N/N=C/c3ccc(O)c(O)c3O)ccc21 | 10% | 2% | -9% | 2.2µM* | -3% | 6.3µM*
CCOc1ccc(C(=O)NCC(c2ccc3c(c2)OCO3)N2CCN(c3ccc(F)cc3)CC2)cc1 (stereo not drawn) | . | . | . | . | . | -8%
CCN(CCO)c1ncnc2c1sc1nc(C(C)C)c3c(c12)CC(C)(C)OC3 | -10% | -7% | 3% | 36% | ? | -1%
O=C(Cn1nnc(-c2ccc(C(F)(F)F)cc2)n1)NCCc1ccccc1 | . | . | . | . | . | -4%
CC1(C)CC(=O)c2c(oc3ccc(NS(=O)(=O)c4cccc5cccnc45)cc23)C1 | -5% | 6% | -10% | -13% | 10% | -5%
CCNc1cc(O)ccc1C | 28µM* | -24% | 47% | -5% | . | .
C/C(=N\NC(=O)c1c[nH]c2ccccc12)c1ccccn1 | -22% | 24% | 3% | 8.9µM* | ? | -1%
Cc1ccc(-c2ccc(/C=C3/NC(=O)NC3=O)o2)cc1[N+](=O)[O-] | 28µM* | 11% | -5% | -5% | -2% | -21%
C=C(C)C(=O)Nc1cccc(C2=NOC3(C2)C[C@@H](C(N)=O)N(C(=O)/C(C)=C/C)C3)c1 (stereo partly drawn) | 18µM* | 6% | -10% | . | -8% | -1%
O=c1c2cc(-c3ccccc3)sc2nc2n1CCC2 | i | 0% | 2% | -4% | 35µM* | -12%
COC(=O)c1nnn(-c2ccc(Br)cc2)c1C(=O)OC | . | . | . | . | . | -1%
